Test results published in PubChem BioAssay (NCATS).
Inconclusive results are not listed. The source made the active and inactive calls. Calls follow the shape of the dose curve; as a rule, active = well fitted curve in the direction sought with a large enough effect; inconclusive = small, poorly fitted or top-dose-only effect, or another doubt; inactive = no such curve, though single readings can be large; an effect the other way counts as inactive or inconclusive.

Legend:
[1] = Cellular Toxicity (caspase-3) Mesangial (AID 660); conditions: mesangial cells, normalized: DMSO 0%, 100 µM tamoxifen 100%; at 91.7 µM (top of the series)
Summary of the method: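 Human renal glomerular mesangial cells (1000/well) were treated with compounds for 16 h at 37 °C in complete medium, then caspase 3/7 activity was read by Caspase-Glo luminescence. Data were normalized to DMSO and 100 uM tamoxifen; AC50 from Hill fits.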

[2] = Cellular Toxicity (caspase-3) SK-N-SH (AID 661);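 also: 0% = DMSO basal and 100% = 10 µM staurosporine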
Summary of the method: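 SK-N-SH human neuroblastoma cells (1500/well) were treated with compounds for 16 hr at 37 °C in complete medium; caspase 3/7 activity was read by Caspase-Glo luminescence. AC50 came from Hill fits of data normalized to DMSO and 10 uM staurosporine.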

[3] = Cellular Toxicity (caspase-3) H-4-II-E (AID 663); conditions: H-4-II-E rat hepatoma, scaled: DMSO 0%, 100 µM tamoxifen 100%; at 92.2 µM (top of the series);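 also: cells exposed to compound for 16 hr before readout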
Summary of the method: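 Rat hepatoma H-4-II-E cells (1500/well) plated 5 hr, then exposed to compound titrations for 16 hr at 37 °C. Caspase-Glo 3/7 luminescence read after 20 min at RT; data normalized to DMSO and 100 uM tamoxifen, AC50 from Hill fits.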

[4] = Cellular Toxicity (caspase-3) Hek293 (AID 664); conditions: HEK293 caspase-3 activation, DMSO = 0%, 100 µM tamoxifen = 100%; at 92.2 µM (top of the series);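 also: cells exposed to compound for 16 h at 37 °C before readout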
Summary of the method: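 HEK293 cells were exposed to compounds in complete medium for 16 hr at 37 °C, then caspase-3/7 activity was read by Caspase-Glo 3/7 luminescence after 20 min at room temperature. Data normalized to DMSO and 100 uM tamoxifen; AC50 from Hill fits.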

[5] = Cellular Toxicity (caspase-3) N2a (AID 665);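 also: compound exposure lasted 16 h at 37 °C before readout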
Summary of the method: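 Mouse N2a neuroblastoma cells (1500/well) were treated with compounds for 16 h at 37 °C, then caspase-3/7 activity was read by Caspase-Glo luminescence after 1 h at room temperature. Data were normalized to DMSO and 10 uM staurosporine; AC50 from Hill fits.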

[6] = Cellular Toxicity (caspase-3) NIH 3T3 (AID 666);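 also: caspase signal read after 16 h compound exposure; 0% = DMSO basal and 100% = 100 µM tamoxifen stimulation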
Summary of the method: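 Mouse NIH 3T3 fibroblasts (1000 cells/well) were treated with compound for 16 hr at 37°C in complete medium; caspase-3/7 activity was read by Caspase-Glo luminescence. Normalized to DMSO and 100 uM tamoxifen; AC50 from Hill fits.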

[7] = Cellular Toxicity (caspase-3) Renal Proximal Tubule (AID 667); conditions: Potency: caspase-3 activation;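 also: cells exposed to compound for 16 hours at 37 °C before detection; 0% = DMSO basal and 100% = 10 µM staurosporine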
Summary of the method: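 Primary rat proximal tubule cells, 1000/well, 5 h plating at 37 °C, then compound 16 h at 37 °C. Caspase-Glo 3/7 reagent, 1 h RT, luminescence. Normalized to DMSO (basal) and 10 uM staurosporine (100%); Hill-fit AC50.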

[8] = target: Cytochrome P450 3A4 (Homo sapiens) (UniProt P08684); experiment: qHTS Assay for Inhibitors and Substrates of Cytochrome P450 3A4 (AID 884); also: % is scaled to controls: 0 for no effect and ±100 for the full control effect; nearly all actives have a fitted effect of over 50% in size
Chain of Cytochrome P450 3A4 (Homo sapiens) (P08684 whole entry, looked up): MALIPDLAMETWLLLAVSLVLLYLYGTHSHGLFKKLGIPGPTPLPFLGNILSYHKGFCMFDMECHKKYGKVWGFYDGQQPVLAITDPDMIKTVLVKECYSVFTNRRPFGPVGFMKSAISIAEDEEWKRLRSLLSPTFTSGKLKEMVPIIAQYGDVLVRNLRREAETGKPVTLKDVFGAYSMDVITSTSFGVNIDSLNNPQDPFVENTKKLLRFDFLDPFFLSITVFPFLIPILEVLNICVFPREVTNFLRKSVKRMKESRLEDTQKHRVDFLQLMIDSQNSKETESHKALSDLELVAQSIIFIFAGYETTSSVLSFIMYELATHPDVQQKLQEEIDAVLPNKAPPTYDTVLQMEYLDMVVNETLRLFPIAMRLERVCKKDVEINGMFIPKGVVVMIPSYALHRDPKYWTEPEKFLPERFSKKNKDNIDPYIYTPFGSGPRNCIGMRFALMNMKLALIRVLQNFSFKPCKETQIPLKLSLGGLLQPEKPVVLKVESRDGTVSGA
Summary of the method: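 20 nM human CYP3A4 with 25 uM Luciferin-PPXE (at KM) in 200 mM KPO4, preincubated 10 min with compound; NADPH regeneration started a 60 min RT reaction. Luciferin detected by luminescence, normalized to 57 uM ketoconazole as full inhibition.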

[9] = Cell Viability - LYMP2-001 (AID 921);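 also: 0% = DMSO only and full inhibition = tetraoctylammonium bromide control wells; nearly all actives have a fitted effect of over 70% in size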
Summary of the method: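 Human lymphoblastoid cells (Coriell), 2500 per well, were preincubated 5 hr at 37 C, then exposed to compounds in complete medium for 24 hr at 37 C. Cellular ATP was read by CellTiter-Glo luminescence; AC50 from Hill fits of concentration-response data.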

[10] = MultiTox-Fluor Cytotoxicity Assay - LYMP1-001 - Dead Cells (AID 946)
Summary of the method: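 Cytotoxicity as increased dead-cell protease fluorescence (bis-AAF-R110, 485/520 nm), read 60 min after MultiTox-Fluor reagent. Human lymphoblastoid line exposed 16 h; Hill-fitted AC50, with DMSO as 0% and 15 uM tetraoctylammonium bromide as 100%.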

[11] = Cell Viability - LYMP1-002 - Assay at 16 hr (AID 948);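 also: 0% = DMSO alone and full effect = 92 µM tetraoctylammonium bromide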
Summary of the method: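 Human lymphoblastoid cells (LYMP1-002), 2500/well, were preincubated 5 hr at 37 C, then exposed to compounds for 16 hr at 37 C in complete medium. Cellular ATP was read by CellTiter-Glo luminescence after 30 min at room temperature; AC50 from Hill fits.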

[12] = MultiTox-Fluor Cytotoxicity Assay - LYMP1-002 - Live Cells (AID 955); also: % is scaled to controls: 0 for no effect and ±100 for the full control effect
Summary of the method: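 Human lymphoblastoid LYMP1-002 cells, 2500/well in complete medium, rested 5 hr at 37 C, then exposed to compounds for 16 hr at 37 C. Live-cell protease cleavage of GF-AFC read by fluorescence (Ex/Em 405/510) after 60 min at room temperature; AC50 from Hill fits.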

[13] = MultiTox-Fluor Cytotoxicity Assay - LYMP1-002 - Dead Cells (AID 960); also: nearly all actives have a fitted effect of over 60% in size
Summary of the method: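 Human lymphoblastoid cells (LYMP1-002), 2500/well in complete medium, were exposed to compounds for 16 hr at 37 C. Dead-cell protease activity was read as bis-AAF-R110 fluorescence (Ex/Em 485/520), normalized to DMSO and 15 uM tetraoctylammonium bromide; AC50 from Hill fits.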

[14] = MultiTox-Fluor Cytotoxicity Assay - LYMP1-003 - Dead Cells (AID 961); also: nearly all actives have a fitted effect of over 70% in size
Summary of the method: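 Dead-cell protease release, detected as bis-AAF-R110 fluorescence at 485/520 nm, was measured in LYMP1-003 cells after 16 h compound treatment at 37 C. AC50 values came from Hill-modeled qHTS curves normalized to DMSO (0%) and 15 uM tetraoctylammonium bromide (100%).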

[15] = MultiTox-Fluor Cytotoxicity Assay - LYMP1-003 - Live Cells (AID 962);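 also: 0% = DMSO only and full loss = 92 µM tetraoctylammonium bromide; cytotoxic hits lower the live-cell protease signal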
Summary of the method: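 LYMP1-003 human lymphoblastoid cells (2500/well) in complete medium were preincubated 5 hr at 37 C, then exposed to compounds for 16 hr at 37 C. Live-cell protease cleavage of GF-AFC read by fluorescence (Ex/Em 405/510); AC50 from Hill fits.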

[16] = Cell Viability - LYMP1-003 - Assay at 24 hr (AID 963);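 also: plate controls were DMSO only for no effect and tetraoctylammonium bromide positive control for full effect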
Summary of the method: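 Human lymphoblastoid LYMP1-003 cells (2500/well) were rested 5 hr at 37 C, then exposed to compounds in complete medium for 24 hr at 37 C. Cellular ATP was quantified by CellTiter-Glo luminescence, and AC50 values came from Hill fits of concentration-response data.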

[17] = Cell Viability - LYMP1-003 - Assay at 40 hr (AID 964); also: % is scaled to controls: 0 for no effect and ±100 for the full control effect; nearly all actives have a fitted effect of over 60% in size
Summary of the method: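 Human lymphoblastoid LYMP1-003 cells, 2500/well in complete medium, rested 5 hr at 37 C, then exposed to compounds for 40 hr at 37 C. Viability read as intracellular ATP by CellTiter-Glo luminescence; AC50 from Hill fits of concentration-response data.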

[18] = Cell Viability - LYMP2-003 (AID 965);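 also: cells exposed to compounds for 24 h before reading; 0% = DMSO only and full effect = 92 µM tetraoctylammonium bromide; nearly all actives have a fitted effect of over 50% in size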
Summary of the method: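 Human lymphoblastoid cells (2500/well) were pre-incubated 5 hr at 37 C, then exposed to compounds over a concentration range for 24 hr at 37 C. Intracellular ATP was read by CellTiter-Glo luminescence; AC50 came from Hill-equation fits.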

Cc1cccc(C)c1[N+](=O)[O-]
inactive: caspase-3 activation [1] 0.452% | outcome [2] | caspase-3 activation [3] -0.326% | caspase-3 activation [4] -0.173% | outcome [5] | outcome [6] | Potency [7] | Potency [8] | Potency [9] | outcome [10] | outcome [11] | outcome [12] | outcome [13] | Potency [14] | Potency [15] | Potency [16] | Potency [17] | Potency [18]

NC(=O)NC(N)=O
inactive: caspase-3 activation [1] -0.43% | outcome [2] | caspase-3 activation [3] -0.188% | caspase-3 activation [4] 0.826% | outcome [5] | outcome [6] | Potency [7] | Potency [8] | Potency [9] | outcome [10] | outcome [11] | outcome [12] | outcome [13] | Potency [14] | Potency [15] | Potency [16] | Potency [17] | Potency [18]

C=C(C)C(N)=O
inactive: caspase-3 activation [1] -0.474% | outcome [2] | caspase-3 activation [3] -0.402% | caspase-3 activation [4] -0.593% | outcome [5] | outcome [6] | Potency [7] | Potency [8] | Potency [9] | outcome [10] | outcome [11] | outcome [12] | outcome [13] | Potency [14] | Potency [15] | Potency [16] | Potency [17]

Cc1cccc2ccccc12
inactive: caspase-3 activation [1] 0.763% | outcome [2] | caspase-3 activation [3] 0.93% | caspase-3 activation [4] 0.828% | outcome [5] | outcome [6] | Potency [7] | Potency [8] | Potency [9] | outcome [10] | outcome [11] | outcome [12] | outcome [13] | Potency [14] | Potency [15] | Potency [16] | Potency [17] | Potency [18]

CCCCCO
inactive: caspase-3 activation [1] 1.64% | outcome [2] | caspase-3 activation [3] -0.271% | caspase-3 activation [4] -0.0419% | outcome [5] | outcome [6] | Potency [7] | Potency [8] | Potency [9] | outcome [10] | outcome [11] | outcome [12] | outcome [13] | Potency [14] | Potency [15] | Potency [16] | Potency [17] | Potency [18]

Cc1cc(C)cc(N)c1
inactive: caspase-3 activation [1] -0.679% | outcome [2] | caspase-3 activation [3] -0.0763% | caspase-3 activation [4] -0.185% | outcome [5] | outcome [6] | Potency [7] | Potency [8] | Potency [9] | outcome [10] | outcome [11] | outcome [12] | outcome [13] | Potency [14] | Potency [15] | Potency [16] | Potency [17] | Potency [18]

OCCO
inactive: caspase-3 activation [1] -0.444% | outcome [2] | caspase-3 activation [3] -0.0515% | caspase-3 activation [4] 0.819% | outcome [5] | outcome [6] | Potency [7] | Potency [8] | Potency [9] | outcome [10] | outcome [11] | outcome [12] | outcome [13] | Potency [14] | Potency [15] | Potency [16] | Potency [17] | Potency [18]
